# Measured values from the OligoGym collection.
# Target: LHFPL4
# Assay: pooled miR-30 sensor sort-seq; sequence = guide strand
# Conditions: shRNA
# Note: reference of the scale not given here.
row,Sequence,sensor-assay potency score (higher = more potent)
1,ATCTTGTAGACCGTAGCCGTGT,-0.823
2,TCCGCATGTAGTGCTCGTGGTA,-1.39
3,AAAATCTTTGTTCTCCGGCTTG,-0.289
4,TTCCGCATGTAGTGCTCGTGGT,-0.829

# Target: LHFPL5
# Assay: as above
# Conditions: shRNA
row,Sequence,sensor-assay potency score (higher = more potent)
1,AACATAAGTAACACATTTCTGA,-0.109
2,TAGACTGTGGCCGTGTTGCAGA,-0.721
3,TTGACGCTGTCGCCGATCCAGT,-1.35
4,TACAGTAGGAGGTCTTGTCTCA,-0.0507
5,TAACACATTTCTGAAGCTGGTA,0.181
6,TAGTGTTATAATAAAAGGCTTC,-0.225
7,TAGTTGGTATGGTAGATCTTGG,-1.03
8,TTGTCTCAGGAGACTGTCCAGT,-0.336
9,TTGAACATAAGTAACACATTTC,-0.364
10,TATAACAAATTACTTGAACATA,-1.51
11,TTGCAGATGAAGAACAGGCTGA,0.379
12,TTCTGGTTGAGTCAGTGTGGGC,-1.68

# Target: LHX3
# Assay: as above
# Conditions: shRNA
row,Sequence,sensor-assay potency score (higher = more potent)
1,TAGGTCAGAACTGGGTCCGTTC,-0.902
2,TGCACTTGAGACACTTGCTGTG,-0.126
3,TTGAGACACTTGCTGTGCCAGT,-0.489
4,TTTCATGTCTAGAAATAGCAGC,0.283
5,TTGAAGTCTTGGAAAGAGCTGA,0.479
6,TTGCAGTAAACGCTCTCCCCTC,-0.865
7,ATGAGGTAGAACTCGTCGCCCG,-1.34
8,TTGAAAAAGTCGTCCTTGCAGT,-0.456
9,TTGTCCGACTTGGAGCCGCCGC,-1.19
10,TTTGGCAACAGACATCTGTGGG,-0.246
11,TTTGACTTACACACAGGCCAGC,-0.684
12,TTGGCAACAGACATCTGTGGGT,0.209

# Target: LHX9
# Assay: as above
# Conditions: shRNA
row,Sequence,sensor-assay potency score (higher = more potent)
1,TAGTTTGTGAGGGGCTTCCGGA,-1.17
2,TACAGTGATAGTGGGATTGGTC,-0.245
3,TTACATTCACAGCACTTCAGGC,-0.155
4,TGCGTTTTGGAACCAAACCTGC,-1.08
5,TTGAGGTCCTTGGCATCCGGGT,-1.42
6,TTTCTGGGCAAGCTGCTTGAGG,-0.927
7,TTAAAGTGGTCGCAGTGCCGGG,-1.18
8,TTTCATGGTCCGGAGCTGGTGA,-0.253
9,TGTCACTACAGTGATAGTGGGA,0.281
10,TTCTGAATTTGGCTCGTGCGTT,-1.08
11,TAAAGTGGTCGCAGTGCCGGGT,-0.418
12,TTCCTTCTGAATTTGGCTCGTG,0.209
